Experimental data as given in PubChem BioAssay (EPA / NIEHS).
“And” between values parts separate entries of the source, which are not always exact repeats. Equal entries are not always repeated. A structure can be active in one record and inactive in another. The source made the active and inactive calls. The calls were made as follows: active = hit-call score of the fitted dose curve at least 0.9, where 1 is the maximum; inactive = score below 0.9.

Experiments:
[1] = ATG_CRE_CIS: Attagene CIS-FACTORIAL HepG2 Assay for human cAMP Responsive Element (CRE) binding protein 3 (AID 2282926); details: HepG2 CRE cis-reporter, Attagene multiplexed mRNA; actives raise or lower the signal
Summary of the method: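 HepG2 cells transiently transfected with cis-element-driven multiple reporter transcription units; CRE reporter mRNA measured 24 h after dosing by RT-PCR, 6-FAM labelling, HpaI digestion and capillary electrophoresis. Bidirectional fit versus DMSO baseline.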

[2] = biological target: CCAAT/enhancer-binding protein beta (Homo sapiens) (UniProt P17676); assay: ATG_C_EBP_CIS: Attagene CIS-FACTORIAL HepG2 Assay for human CCAAT/Enhancer Binding Protein (C/EBP) beta (AID 2282927); details: HepG2 Attagene cis-factorial transcription factor reporter; actives raise or lower the signal
Sequence of CCAAT/enhancer-binding protein beta (Homo sapiens) (P17676 whole entry, looked up): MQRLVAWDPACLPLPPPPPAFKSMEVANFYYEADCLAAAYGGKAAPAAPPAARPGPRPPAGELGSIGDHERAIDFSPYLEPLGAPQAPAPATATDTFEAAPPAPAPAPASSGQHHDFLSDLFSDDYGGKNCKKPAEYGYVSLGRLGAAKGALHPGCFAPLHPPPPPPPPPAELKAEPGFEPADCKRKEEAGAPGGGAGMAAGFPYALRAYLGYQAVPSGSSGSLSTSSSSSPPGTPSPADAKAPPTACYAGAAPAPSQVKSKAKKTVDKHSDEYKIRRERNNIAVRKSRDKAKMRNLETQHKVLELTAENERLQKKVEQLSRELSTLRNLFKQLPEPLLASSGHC
Summary of the method: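 HepG2 transiently transfected with multiplexed reporter units under cis-regulatory promoters reporting endogenous C/EBPb activity. After 24 h exposure, reporter mRNA assayed by RT-PCR, fluorescent labelling, HpaI digestion and capillary electrophoresis; bidirectional fitting versus DMSO.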

[3] = ATG_CMV_CIS: Attagene CIS-FACTORIAL HepG2 Assay for human CMV (Internal Marker) (AID 2282928); details: HepG2 CMV promoter reporter, transcription factor profiling; actives raise or lower the signal;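 also: endpoint acts as a background internal control marker rather than a target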
Summary of the method: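 HepG2 cells transiently transfected with multiple cis-regulated reporter units; 24 h compound exposure. Reporter mRNA quantified by RT-PCR, 6-FAM primer-extension labeling, HpaI digestion and capillary electrophoresis; bidirectional fitting against DMSO baseline.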

[4] = biological target: Aryl hydrocarbon receptor (Homo sapiens) (UniProt P35869); assay: ATG_Ahr_CIS: Attagene CIS-FACTORIAL HepG2 Assay for human Aryl Hydrocarbon Receptor (Ahr) (AID 2282930); details: HepG2 AhR cis-factorial reporter transcription; actives raise or lower the signal
Sequence of Aryl hydrocarbon receptor (Homo sapiens) (P35869 whole entry, looked up): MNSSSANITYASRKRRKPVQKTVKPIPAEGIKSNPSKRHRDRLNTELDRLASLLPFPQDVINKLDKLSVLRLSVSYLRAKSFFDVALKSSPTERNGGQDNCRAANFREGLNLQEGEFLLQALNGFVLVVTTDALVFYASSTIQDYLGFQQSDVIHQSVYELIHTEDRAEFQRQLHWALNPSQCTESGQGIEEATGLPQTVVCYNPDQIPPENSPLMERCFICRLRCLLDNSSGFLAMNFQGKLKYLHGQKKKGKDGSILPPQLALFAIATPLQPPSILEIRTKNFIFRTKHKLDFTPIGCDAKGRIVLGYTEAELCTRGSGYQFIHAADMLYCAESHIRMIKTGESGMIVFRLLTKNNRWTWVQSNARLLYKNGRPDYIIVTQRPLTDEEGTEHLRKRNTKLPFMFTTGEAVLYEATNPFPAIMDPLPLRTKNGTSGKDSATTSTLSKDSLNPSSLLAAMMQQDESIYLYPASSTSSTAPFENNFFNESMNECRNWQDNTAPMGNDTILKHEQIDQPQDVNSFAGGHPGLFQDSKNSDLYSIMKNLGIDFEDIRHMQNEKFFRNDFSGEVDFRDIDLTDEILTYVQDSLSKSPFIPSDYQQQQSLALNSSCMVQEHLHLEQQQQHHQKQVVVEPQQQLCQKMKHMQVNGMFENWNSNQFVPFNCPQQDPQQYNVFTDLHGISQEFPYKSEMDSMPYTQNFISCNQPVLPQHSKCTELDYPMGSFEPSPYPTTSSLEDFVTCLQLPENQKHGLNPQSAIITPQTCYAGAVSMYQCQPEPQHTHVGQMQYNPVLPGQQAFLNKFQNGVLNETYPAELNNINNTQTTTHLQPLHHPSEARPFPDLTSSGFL
Summary of the method: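 HepG2 cells transiently transfected with cis-element-driven multiplexed reporter units; endogenous AhR activity read as reporter mRNA 24 h after dosing, via RT-PCR, 6-FAM labelling, HpaI digestion and capillary electrophoresis. Bidirectional fit relative to DMSO.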

[5] = ATG_AP_1_CIS: Attagene CIS-FACTORIAL HepG2 Assay for human Activator Protein 1 (AP-1) (AID 2282931); details: HepG2 Attagene cis-factorial AP-1 reporter mRNA; actives raise or lower the signal
Summary of the method: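 HepG2 cells transiently transfected with cis-element-driven reporter transcription units, dosed for 24 hours. Reporter mRNA measured by RT-PCR, 6-FAM labelling, HpaI digestion and capillary electrophoresis. Bidirectional fitting against DMSO baseline.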

[6] = ATG_AP_2_CIS: Attagene CIS-FACTORIAL HepG2 Assay for human Activator Protein 2 (AP-2) (AID 2282932); details: HepG2 AP-2 cis-reporter, Attagene transcription factor profiling; actives raise or lower the signal
Summary of the method: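 Multiplexed mRNA reporter assay in HepG2: cis-regulated units report endogenous factor activity after 24 h treatment. Fluorescence from capillary electrophoresis of RT-PCR products gives the signal, with DMSO as baseline.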

[7] = ATG_BRE_CIS: Attagene CIS-FACTORIAL HepG2 Assay for human Bone Morphogenetic Protein (BMP) Response Element (BRE) (AID 2282933); details: HepG2 BMP response element reporter, Attagene transcription factor profiling; actives raise or lower the signal
Summary of the method: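 A HepG2 multiplex reporter system measured inducible reporter mRNA 24 h post-dosing. Detection: RT-PCR, 6-FAM primer extension, HpaI digestion, capillary electrophoresis. Activity fitted bidirectionally relative to DMSO.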

[8] = biological target: Retinoic acid receptor alpha (Homo sapiens) (UniProt P10276); assay: ATG_DR5_RAR_CIS: Attagene CIS-FACTORIAL HepG2 Assay for human Retinoic Acid Receptor Alpha (RARE), DR5 submotif (AID 2282934); details: HepG2 Attagene cis-factorial RARE DR5 reporter, mRNA; actives raise or lower the signal
Sequence of Retinoic acid receptor alpha (Homo sapiens) (P10276 whole entry, looked up): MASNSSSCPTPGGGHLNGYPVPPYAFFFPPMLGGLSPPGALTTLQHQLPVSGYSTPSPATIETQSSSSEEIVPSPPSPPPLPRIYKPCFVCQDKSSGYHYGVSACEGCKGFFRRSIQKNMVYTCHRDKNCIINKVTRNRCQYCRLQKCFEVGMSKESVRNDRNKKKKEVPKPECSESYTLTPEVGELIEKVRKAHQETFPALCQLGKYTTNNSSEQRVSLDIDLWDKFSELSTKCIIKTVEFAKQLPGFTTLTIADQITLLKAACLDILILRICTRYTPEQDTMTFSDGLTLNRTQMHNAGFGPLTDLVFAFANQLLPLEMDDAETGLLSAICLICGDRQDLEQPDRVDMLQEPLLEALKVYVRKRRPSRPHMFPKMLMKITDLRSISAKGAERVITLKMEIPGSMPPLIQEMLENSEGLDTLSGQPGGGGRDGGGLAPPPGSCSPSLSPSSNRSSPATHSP
Summary of the method: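 HepG2 cells transiently transfected with multiplexed reporter units; DR5 cis-element drives reporter through endogenous transcription factors. After 24 h dosing, reporter mRNA quantified by RT-PCR, fluorescent labeling, HpaI digestion and capillary electrophoresis; bidirectional fitting versus DMSO.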

[9] = biological target: Transcription factor E2F1 (Homo sapiens) (UniProt Q01094); assay: ATG_E2F_CIS: Attagene CIS-FACTORIAL HepG2 Assay for human E2F Transcription Factor 1 (AID 2282935); details: HepG2 Attagene cis-reporter, E2F reporter RNA transcripts; actives raise or lower the signal
Sequence of Transcription factor E2F1 (Homo sapiens) (Q01094 whole entry, looked up): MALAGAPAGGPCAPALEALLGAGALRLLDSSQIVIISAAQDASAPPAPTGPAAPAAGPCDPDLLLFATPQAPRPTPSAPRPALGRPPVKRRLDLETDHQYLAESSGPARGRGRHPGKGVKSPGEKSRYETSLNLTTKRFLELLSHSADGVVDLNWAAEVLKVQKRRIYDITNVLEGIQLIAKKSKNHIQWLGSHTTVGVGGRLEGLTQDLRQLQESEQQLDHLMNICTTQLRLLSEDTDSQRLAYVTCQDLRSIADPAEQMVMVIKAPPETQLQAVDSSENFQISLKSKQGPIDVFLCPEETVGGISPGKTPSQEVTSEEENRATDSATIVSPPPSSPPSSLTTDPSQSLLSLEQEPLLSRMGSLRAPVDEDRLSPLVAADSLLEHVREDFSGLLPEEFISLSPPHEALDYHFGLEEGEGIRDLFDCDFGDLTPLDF
Summary of the method: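 Measures reporter transcript levels via RT-PCR with capillary electrophoresis detection in HepG2 cells harboring cis-regulated reporter units; 24 h post-dose; bidirectional curve fitting with DMSO as baseline.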

[10] = ATG_E_Box_CIS: Attagene CIS-FACTORIAL HepG2 Assay for human Enhancer Box (E-box) (AID 2282936); details: HepG2 E-box cis-reporter transcription, actives raise or lower the signal
Summary of the method: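 First, HepG2 cells receive multiple cis-regulated reporter constructs by transient transfection. Next, chemicals are applied for 24 h. Finally, reporter mRNA is quantified via RT-PCR and capillary electrophoresis, with DMSO as baseline.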

[11] = ATG_EGR_CIS: Attagene CIS-FACTORIAL HepG2 Assay for human Early Growth Response 1 (EGR1) (AID 2282938); details: HepG2 Attagene CIS-FACTORIAL EGR reporter mRNA; actives raise or lower the signal
Summary of the method: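 HepG2 cells transiently transfected with cis-element-driven multiplexed reporter units, dosed for 24 h. EGR1-element reporter mRNA quantified by RT-PCR, 6-FAM labelling, HpaI digestion and capillary electrophoresis; bidirectional fit versus DMSO.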

[12] = ATG_M_19_CIS: Attagene CIS-FACTORIAL HepG2 Assay for M19 Transcription Factor (Internal Marker) (AID 2282939); details: HepG2 Attagene CIS-FACTORIAL M19 internal marker reporter; actives raise or lower the signal
Summary of the method: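 Chemical-treated HepG2 (24 h) with MRTU constructs; reporter transcripts detected by fluorescent RT-PCR fragment analysis on capillary electrophoresis. Internal background marker, DMSO as baseline.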

[13] = ATG_ERE_CIS: Attagene CIS-FACTORIAL HepG2 Assay for Estrogen Response Element (ERE) (AID 2282940); details: HepG2 ERE cis-reporter, Attagene RNA transcript; actives raise or lower the signal
Summary of the method: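 Human liver cells (HepG2) bearing transiently transfected, promoter-regulated reporter units were exposed 24 h. Reporter mRNA induction was detected by capillary electrophoresis of labelled RT-PCR products and fitted bidirectionally to DMSO.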

[14] = ATG_Ets_CIS: Attagene CIS-FACTORIAL HepG2 Assay for human Erythroblast Transformation Specific (ETS) (AID 2282941); details: HepG2 ETS cis-reporter transcription, actives raise or lower the signal
Summary of the method: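 HepG2 cells transiently transfected with cis-promoter reporter transcription units were dosed for 24 h; reporter mRNA was measured by RT-PCR, 6-FAM primer extension, HpaI digestion and capillary electrophoresis, with bidirectional fitting against DMSO baseline.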

[15] = biological target: Hepatocyte nuclear factor 3-beta (Homo sapiens) (UniProt Q9Y261); assay: ATG_FoxA2_CIS: Attagene CIS-FACTORIAL HepG2 Assay for human Forkhead box A2 (FOXA2) (AID 2282942); details: HepG2 cis-reporter transcription factor activity, 24 h; actives raise or lower the signal
Sequence of Hepatocyte nuclear factor 3-beta (Homo sapiens) (Q9Y261 whole entry, looked up): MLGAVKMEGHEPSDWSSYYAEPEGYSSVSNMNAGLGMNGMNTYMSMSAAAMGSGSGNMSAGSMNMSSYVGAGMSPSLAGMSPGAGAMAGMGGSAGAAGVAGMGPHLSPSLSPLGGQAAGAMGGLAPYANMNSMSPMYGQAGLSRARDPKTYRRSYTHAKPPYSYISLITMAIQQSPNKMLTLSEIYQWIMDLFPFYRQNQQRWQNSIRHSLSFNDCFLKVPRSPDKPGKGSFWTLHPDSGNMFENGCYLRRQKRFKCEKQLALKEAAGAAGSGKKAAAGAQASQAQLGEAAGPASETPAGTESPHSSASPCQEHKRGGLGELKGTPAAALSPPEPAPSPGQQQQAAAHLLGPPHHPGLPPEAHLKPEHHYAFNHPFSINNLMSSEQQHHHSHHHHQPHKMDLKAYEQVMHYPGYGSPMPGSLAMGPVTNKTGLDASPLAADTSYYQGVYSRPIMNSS
Summary of the method: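 HepG2 transiently transfected with a multiplexed cis-promoter reporter library read endogenous FOXA2 activity. After 24 h compound exposure, reporter mRNA was quantified by RT-PCR, HpaI digestion and capillary electrophoresis. Bidirectional fit against DMSO.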

[16] = ATG_FoxO_CIS: Attagene CIS-FACTORIAL HepG2 Assay for human Forkhead box O (FoxO) (AID 2282943); details: HepG2 Attagene cis-reporter, FoxO element, mRNA; actives raise or lower the signal
Summary of the method: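 HepG2 cells transiently transfected with cis-element-driven reporter units report endogenous FoxO activity. After 24 h chemical exposure, reporter mRNA quantified by RT-PCR, fluorescent labeling, HpaI digestion and capillary electrophoresis; bidirectional fit versus DMSO.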

[17] = ATG_GATA_CIS: Attagene CIS-FACTORIAL HepG2 Assay for human GATA Binding Protein (AID 2282944); details: HepG2 GATA cis-element reporter, Attagene multiplex mRNA; actives raise or lower the signal
Summary of the method: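 Transfected cis-reporter HepG2 cells were treated with chemicals for 24 hours. Total RNA was then converted to cDNA, amplified with reporter-specific primers and analysed by fluorescent capillary electrophoresis, using DMSO-treated wells as baseline.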

[18] = ATG_GLI_CIS: Attagene CIS-FACTORIAL HepG2 Assay for human Zinc Finger Protein GLI1 (AID 2282945); details: HepG2, Attagene cis-factorial reporter mRNA, GLI element; actives raise or lower the signal
Summary of the method: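 Transiently transfected HepG2 cells report endogenous transcription factor activity via cis-element-driven reporter units. After 24 h compound exposure, reporter mRNA was measured by RT-PCR with capillary electrophoresis; bidirectional fitting against DMSO baseline.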

[19] = ATG_DR4_LXR_CIS: Attagene CIS-FACTORIAL HepG2 Assay for human Liver X Receptor (LXR), DR4 submotif (AID 2282929); details: HepG2 Attagene DR4 cis-reporter, mRNA transcription; actives raise or lower the signal
Summary of the method: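 HepG2 cells were transiently transfected with multiple cis-regulated reporter units and dosed for 24 hours. The DR4 reporter mRNA was quantified by RT-PCR, 6-FAM labelling and capillary electrophoresis. Bidirectional fits used DMSO as baseline.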

[20] = ATG_M_61_CIS: Attagene CIS-FACTORIAL HepG2 Assay for M61 Transcription Factor (Internal Marker) (AID 2282937); details: HepG2 Attagene CIS-FACTORIAL M61 internal marker reporter; actives raise or lower the signal
Summary of the method: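 HepG2 cells transiently transfected with multiplexed cis-promoter reporter units reporting endogenous transcription factor activity, measured 24 h after dosing. Reporter mRNA quantified by RT-PCR and capillary electrophoresis; bidirectional fit against DMSO baseline.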

Measured: AC50

Clc1ccc(C(c2ccccc2Cl)C(Cl)(Cl)Cl)cc1 (stereo unspecified)
inactive: [1] | [2] | [4] | [6] | [7] | [8] | [9] | [10] | [11] | [12] | [14] | [15] | [16] | [17] | [18]
active: [2] 131 µM | [3] 37.5 µM [middle of 4 runs] | [5] 40.4 µM [middle of 4 runs] | [13] 874 nM [middle of 4 runs] | [15] 135 µM

CCOP(=S)(OCC)SCSC(C)(C)C
inactive: [1] | [2] | [3] | [19] | [4] | [5] | [6] | [7] | [9] | [10] | [11] | [12] | [14] | [15] | [16] | [17] | [18]
active: [19] 10.6 µM | [4] 78.2 µM | [10] 1.86 µM | [13] 29.7 µM and 5.91 µM

Clc1ccc(C(Cl)(Cl)Cl)cc1
not listed: [7]
inactive: all other assays above

CCC(=O)O[C@H]1CC[C@H]2[C@@H]3CCC4=CC(=O)CC[C@]4(C)[C@H]3CC[C@]12C
inactive: [2] | [3] | [19] | [5] | [6] | [8] | [9] | [10] | [20] | [12] | [14] | [15] | [16] | [17] | [18]
active: [1] 144 µM [middle of 4 runs] | [3] 72.9 µM and 100 µM | [19] 170 µM and 169 µM and 162 µM | [11] 100 µM and 77.1 µM and 129 µM | [13] 9.04 nM and 9.14 nM and 8.84 nM | [15] 187 µM | [16] 135 µM and 185 µM | [17] 140 µM

CCCCCCCCCC[N+](C)(C)CCCCCCCCCC
active: [3] 179 µM | [19] 6.09 µM | [5] 192 µM | [6] 100 µM | [10] 40.8 µM | [11] 6.79 µM | [17] 100 µM | [18] 100 µM
not listed: [4] | [20]
inactive: all other assays above
